# Bioassay records as filed in PubChem BioAssay.
# LASV entry inh: blocks Lassa virus binding to or entry into cells. Lassa virus pseudotype entry inhibition, cell reporter. Potency, µM (doses to about 37.9 µM), usual class: inhibitors. 300,000 tested, 1.2% active. AID 540256; calls by dose curve; tested in HEK293 cells; note: nearly all actives have a fitted effect of over 50% in size
# Shiga inhibitor: inhibitors of Shiga toxin in Vero cells | AID 2315 | inhibition, % at 38.7 µM | 290,000 tested, 9.2% active | Vero cells, Shiga toxin protein synthesis inhibition reporter; in the data active = inhibition mostly above about 28%, no sharp cut-off; inactive = mostly below about 43%
# AMA1-RON2 inh: AMA1-RON2 (P. falciparum) interaction inhibition | 360,000 tested, 0.2% active | Potency, µM (titrated, usually from 58.2 µM), most hits filed as inhibitors | AID 720542 | AlphaScreen AMA1-biotinylated RON2 peptide binding; active = well fitted inhibition curve with a large enough effect; inconclusive = small, poorly fitted or top-dose-only effect; inactive = no such curve, though single readings can be large or run the other way; note: nearly all actives have a fitted effect of over 45% in size
#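 AMA1 (3D7) with his tag at 25 nM final met compounds first, then biotinylated RON2 peptide at 25 nM; detection used donor plus acceptor beads, 10 µg/mL apiece, read by AlphaScreen after 30 min at room temperature.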
# Marburg entry inh: inhibitors of Marburg virus binding or cell entry; Marburg virus pseudotyped entry inhibition, cell reporter; 300,000 tested, 1.8% active; Potency, µM (series often up to 37.8 µM), usual class: inhibitors; AID 540276; calls by dose curve; tested in HEK293 cells
# Cycloheximide cs: counter-screen hit for Shiga toxin inhibitors, cycloheximide; cell reporter, cycloheximide protein synthesis inhibition counterscreen; max response, %; 300,000 tested, 12% active; in the data active = max response mostly above about 13%, no sharp cut-off; inactive = mostly below about 14%; note: read at 38.3 µM for the half of the compounds with a filed dose
# Numbers stand for hits; n = inactive; u = inconclusive; x = no result given; + = active, no number; [ ] = dose if it differs, or a comment. This excerpt belongs to a sample that is enriched for hits.
SMILES,LASV entry inh,Shiga inhibitor,AMA1-RON2 inh,Marburg entry inh,Cycloheximide cs
Cc1cc(C)cc(NC(=O)Nc2cc(S(=O)(=O)N(C)C)ccc2C)c1,12.6µM,n,n,u,n
O=C(Nc1ccccc1Cl)c1ccc(-n2cccn2)c([N+](=O)[O-])c1,n,42,n,n,n
Cc1nnc2n(-c3ccccc3)c(=O)c3c4c(sc3n12)COC(C(C)C)C4 (centres undefined),n,n,n,n,n
COc1ccc(C2(CNC(=O)c3ccc(Br)o3)CCOCC2)cc1,n,n,n,n,n
Cc1cccc(/C(N)=N/OC(=O)c2ccoc2C)c1,u,68.3,n,u,37.5
O=C(CSc1ccsc1[N+](=O)[O-])NC1CCCC1,x,n,n,x,n
NC(=O)c1c(NC(=O)c2ccco2)sc2c1CCC2,u,44,n,u,22
C[C@@H](O)C1NC(=O)[C@H](CCCCN)NC(=O)c2cc([N+](=O)[O-])cc(I)c2OCC[C@@H](C(N)=O)NC1=O (some centres undefined),n,n,n,n,n
Cc1ccc(CN2C(=O)CN(C3CCC(C)CC3)C(=O)C2c2ccc(F)cc2)cc1 (centres undefined),n,x,x,x,x
CC(=O)Oc1ccc2c(=O)c(Oc3ccccc3[N+](=O)[O-])coc2c1,n,n,n,u,n
Cc1ccc(C(C)C)cc1S(=O)(=O)Nc1cccnc1,n,n,n,n,n
O=C(c1cc2cc(Br)ccc2o1)N1CCN(c2ccccc2)CC1,n,78,n,n,51
CCc1nnc(NC(=O)C23CC4CC(CC(C4)C2)C3)s1,x,56.5,n,x,24.4
COc1ccc(C2N(Cc3ccccc3)CCN2Cc2ccccc2)cc1[N+](=O)[O-],n,n,n,n,n
O=C(/C=C/c1ccc([N+](=O)[O-])cc1)/C=C/c1ccco1,x,73.1,x,x,37.5
Cc1cc(C(=O)CS(=O)(=O)c2ccc(F)cc2)cc(C)c1OC(=O)N(C)C,u,89,n,u,44
COc1ccc(-c2cc(C)no2)cc1S(=O)(=O)NCc1ccco1,n,x,x,x,x
COc1ccccc1OCCCOc1ccc(C)cc1Br,n,73.8,n,n,45.5
COc1ccc2c(c1)C(c1ccc(N3CCOCC3)cc1)=NNC(c1cccnc1)=N2,n,n,n,n,n
COc1ccc(C(=O)/C=C/NCc2ccc(C)cc2)cc1,u,x,n,n,x
Cc1cc(Br)ccc1NC(=O)CNC(=O)c1cnn(C)c1,x,x,n,x,x
Cc1c(C(=O)N2CCC[C@H]2C(N)=O)oc2c(F)cccc12,x,n,n,x,29
CCc1ccc(OCC(=O)O/N=C(\N)c2cccnc2)cc1,n,44,n,n,32
C[C@@H]1C[C@@H]2OC(=O)[C@]3(C)[C@H]2[C@@H](OC3(C)O)[C@]2(C)C(=O)C=C[C@H]12 (some centres undefined),x,26.3,n,x,31.3
Cc1cc(S(=O)(=O)Nc2nc(CN3CCOCC3)nc3sc4c(c23)CCC4)ccc1F,u,x,n,n,x
SMILES,LASV entry inh,Shiga inhibitor,AMA1-RON2 inh,Marburg entry inh,Cycloheximide cs
O=S1(=O)CC(N2CCN(CC3CC3)CC2)CN1CCc1ccccc1 (centres undefined),x,x,n,u,x
Cc1ccc(/C=N/c2sc3c(c2C(N)=O)CCCC3)o1,x,59.8,n,x,36.7
COc1ccccc1OCC(=O)NC1CCCCCC1,n,41.7,n,n,21.8
Cc1ccc(NC(=O)Cn2cccc2)cc1Cl,n,n,n,n,n
COc1cc(NC(=O)c2ccccc2-n2cnnn2)cc(OC)c1,n,x,n,u,x
CCN1CCN(c2nc(Nc3ccc(C)c(C)c3)nc(N)c2[N+](=O)[O-])CC1,n,n,u,16.4µM,n
Cn1c(/C=N/NC(=O)c2ccccc2)nc2ccccc21,u,75,n,u,31
CS/C(N)=N/C(=S)Nc1cccc(Cl)c1,u,94.5,n,n,36.1
CCOC(=O)c1ccc(N)cc1,x,x,n,x,x
CNC(=O)c1ccc(NC(=O)/C=C/c2cccc(F)c2)cc1,x,n,n,x,27
Cc1cccc(NC(=S)NNC(=O)c2csc3c2CCCC3)c1,n,n,n,u,29.4
COc1ccc(NC(=O)CSCC(=O)N=c2sccn2C)cc1,x,n,n,x,n
O=C(Nc1nc(-c2cccc3ccccc23)cs1)c1ccc2c(c1)S(=O)(=O)c1ccccc1C2=O,n,61.9,n,n,21.4
CCc1ccc(-c2csc(NC(=O)C3CC(=O)N(c4ccc5c(c4)OCCO5)C3)n2)cc1 (centres undefined),u,+,n,u,14
CSc1ccccc1C(=O)Nc1ccc2c(c1)CCC2,n,41.1,n,u,n
CC1(c2nc3ccccc3[nH]2)CCCC2=Nc3ccccc3CN21 (centres undefined),x,x,n,x,x
Cc1ccc(C(=O)/C=C\NCc2ccccc2)cc1,n,86,n,u,75
O=C(CSc1nc2ccccc2s1)N/N=C/c1cc([N+](=O)[O-])ccc1O,n,39.8,n,n,16.9
O=C(NCCCc1ccccc1)c1ccc([N+](=O)[O-])cc1Cl,n,29,n,u,29
O=C(NC(=S)Nc1ccccc1N1CCCC1)c1cccs1,x,55,n,x,51
CCOc1ccccc1C=NN=Cc1ccccc1O,n,x,n,n,x
COc1ccc(N2CCN(c3c(S(=O)(=O)c4ccccc4)cnc4ccc(OC)cc34)CC2)cc1,u,n,n[11.6 µM],8.9µM,n
CCC(=O)Nc1ccc2oc(-c3cccc(C)c3)nc2c1,u,+,n,u,34.8
COc1ccc(CNC(=O)c2ccncc2)cc1,x,n,n,x,n
COCCn1c(C)cc(C(=O)COC(=O)/C=C/c2c(C)nn(C3CCS(=O)(=O)C3)c2Cl)c1C (centres undefined),u,x,n,u,x
SMILES,LASV entry inh,Shiga inhibitor,AMA1-RON2 inh,Marburg entry inh,Cycloheximide cs
O=C(O)c1ccccc1S(=O)(=O)CC(=O)N1CCCCC1,n,n,n,n,n
Cc1ccc(/C=N/Nc2ccc(Cl)nn2)cc1,x,44.7,n,x,13.2
O=C(/C=C/c1cccs1)Nc1cccnc1,n,124.0,n,u,75.3
O=C(N/N=C1\CCc2ccccc21)c1ccccc1O,u,79.9,n,5.01µM,49.0
O=C(Nc1cccc(-c2nc3cccnc3s2)c1)c1ccc(Cl)nc1,n,n,n,n,n
COc1ccc(/C=C/c2nc(C#N)c(N3CCCCC3)o2)cc1OC,n,x,x,u,x
Oc1cccc(/C=N/NC(=S)Nc2cccnc2)c1O,20.6µM,45.3,n,u,29.8
O=C(Nc1nc2ccccc2s1)c1ccccc1[N+](=O)[O-],x,59.5,n,x,45.9
CC(C)Cn1c(C(C)C)nc([N+](=O)[O-])c1S(=O)(=O)c1ccc(F)cc1,n,n,n,u,n
Cc1noc(Cn2c(=O)c3ccccc3n(CC(=O)Nc3ccc(F)cc3F)c2=O)n1,n,x,x,x,x
C[C@@H](C(=O)Nc1ccc2ccccc2c1)[C@H]1C[C@]1(C)[C@H](NS(=O)(=O)c1ccc(-c2ccccc2)cc1)c1ccccc1,n,n,n,12µM,n
Cc1sc(NC(=S)NC(=O)c2ccco2)c(C(N)=O)c1C,n,93,n,u,26
Cc1cc(C)nc(N/N=C/c2c[nH]c3ccccc23)n1,n,n,n,n,20
COc1cccc(OCCCOc2ccc([N+](=O)[O-])cc2Cl)c1,n,n,n,n,n
CC(C)(C)OC(=O)N1CCC(c2c(C(=O)N3CCN(C(=O)c4ccco4)CC3)cnn2-c2cccc(Cl)c2)CC1,n,n,n,x,n
COc1cc(/C=N/Nc2snc(SC)c2C#N)cc(OC)c1OC,1.3µM,n,n,1.6µM,n
